# Source: PubChem BioAssay
# Active and inactive are the calls of the source.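 The calls were made as follows, unless noted: active = mean z-score across replicates of 1.96 or higher in either the MELAS or the Rieske mutant cell line; inactive = the rest.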 Where a SMILES comes first, the peptide text is derived from it. The star is where a group is joined. Cbz = O=C(OCc1ccccc1)*
# Tests used:
# [1] = sensitizers of A549 cells to miR-34 induction, primary screen, imaging, A549 dox-inducible miR-34, nuclei and caspase counts (AID 1347080;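 active = compounds whose cell count with miR-34 switched on is under 0.7 times the count with it off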); details: A549 miR-34 inducible, Hoechst nuclei count, 48 h
# [2] = survival rescue of mitochondrial mutant cells in low glucose, primary screen, MELAS cybrids, Rieske KO mouse fibroblasts, CellTiter-Glo (AID 1508586);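 also: z relative to plate mean and SD of compound and empty wells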
# [3] = stronger effect = lower value, cell number ratio, induced over uninduced
# [4] = measured here: relative caspase fold change +Dox/-Dox
# [5] = measured here: total cells with miR-34 induction, stronger effect = lower value
# [6] = measured here: total cells without miR-34 induction
# [7] = MELAS cybrid survival, CellTiter-Glo 48 h, stronger effect = higher value
# [8] = Rieske KO mouse fibroblast survival, CellTiter-Glo 72 h
# Also: test concentration not given here.
SMILES,"fold change [1, 3]","fold change [1, 4]","cell count [1, 5]","cell count [1, 6]","z-score [2, 7]","z-score [2, 8]"
CC(CNC(=O)c1cccnc1)NC(=O)c1cccnc1 (stereo unspecified),0.92 (inactive),1.03,9140,9930,-0.163 (inactive),-0.298
CCC(C(C)O)n1ncn(-c2ccc(N3CCN(c4ccc(OCC5CO[C@@](Cn6cncn6)(c6ccc(F)cc6F)C5)cc4)CC3)cc2)c1=O (stereo partly specified),1.04 (inactive),0.726,4300,4130,-0.325 (inactive),0.236
COc1cc(CCc2cc(NC(=O)c3ccc(N4CC(C)NC(C)C4)cc3)n[nH]2)cc(OC)c1 (stereo unspecified),0.767 (inactive),0.948,4590,5980,-0.509 (inactive),-1.9
O=C(Nc1ccccc1)N1CCN(c2nc(-c3ccccc3)ns2)CC1,1.02 (inactive),0.483,7250,7080,-0.215 (inactive),0.0401
Cc1[nH]c2ccccc2c1C1=C(NCCc2ccc(F)cc2)C(=O)N(C)C1=O,0.916 (inactive),0.466,2210,2410,-0.365 (inactive),1.08
CNC(=O)c1ccccc1Sc1ccc2c(C=Cc3ccccn3)n[nH]c2c1,0.918 (inactive),0.851,2240,2440,1.15 (inactive),-0.442
CNc1ncnc2c1ncn2C1OC(CO)C(O)C1O (stereo unspecified),0.908 (inactive),0.537,7310,8050,-0.0172 (inactive),-0.235
Cc1ccc(C2OC(CO)C(O)C(O)C2O)cc1Cc1ccc(-c2ccc(F)cc2)s1 (stereo unspecified),0.902 (inactive),0.772,9160,10100,-0.448 (inactive),0.478
CCC1OC(=O)CC(O)C(C)C(O[C@H]2OC(C)C(O[C@H]3C[C@@](C)(O)C(O)C(C)O3)C(N(C)C)C2O)C(CC=O)CC(C)C(=O)C=CC(C)=CC1COC1OC(C)C(O)C(OC)C1OC (stereo partly specified),0.9 (inactive),0.768,8760,9740,-0.254 (inactive),-0.134
CC#CCn1c(N2CCCC(N)C2)nc2c1c(=O)n(Cc1nc(C)c3ccccc3n1)c(=O)n2C (stereo unspecified),0.91 (inactive),0.676,9950,10900,-0.379 (inactive),0.539
CC(C)CC(C=O)NC(=O)C(CC(C)C)NC(=O)C(CC(C)C)NC(=O)OCc1ccccc1 (stereo not drawn) (Cbz-Leu-Leu-Leu-aldehyde; configuration not given here),0.872 (inactive),0.735,2300,2640,-0.114 (inactive),-3.43
COc1cc(O)cc(C2CC(=O)c3c(O)cc(OC4OC(CO)C(O)C(O)C4OC4OC(C)C(O)C(O)C4O)cc3O2)c1 (stereo unspecified),0.921 (inactive),0.443,8090,8790,-0.19 (inactive),-0.0453
CCOC(=O)C1=C(N)Oc2ccc(Br)cc2[C@H]1C(C#N)C(=O)OCC (stereo partly specified),0.989 (inactive),0.887,5900,5960,-0.334 (inactive),0.811
CC(C)c1cc(-c2ccc(F)c3ccccc23)nc(N)n1,0.949 (inactive),0.444,7570,7980,-0.214 (inactive),0.0729
CC(C)(C(=O)NCC(F)(F)C(F)(F)F)C(=O)NC1C(=O)Nc2ccccc2-c2ccccc21 (stereo unspecified),0.97 (inactive),0.87,7630,7860,-0.378 (inactive),0.321
Fc1ccc(C(c2ccc(F)cc2)N2CCN(CC=Cc3ccccc3)CC2)cc1,0.899 (inactive),0.978,7880,8760,-0.335 (inactive),0.411
